# Measurements from the supplement of paper PMC8728848.
# Many of the other results were omitted from the sample, so the strongest signals are more common in it than they were.
# B1: rAAL (Agrocybe aegerita), Q6WY08 (protein)
# chain: MQGVNIYNISAGTSVDLAAPVTTGDIVTFFSSALNLNAGAGNPNNTTLNLFAENGAYLLHIAFRLQENVIIFNSRQPDGPWLVEQAVSDVANQFAGIDGKAMVTVFDHGDKYQVVINEKTVIQYTKQISGLTLSLSYNATEETSIFSTVVEAVTYTGLALEHHHHHH
# Tests used:
# Test in all cases: glycan array binding signal (z-score within array); higher = stronger binding
# Settings in all cases: glycan notation: IUPAC condensed, linker removed; mutation: R85A
# [1] = biological target: Fuc(a1-2)Gal(b1-3)GlcNAc(b1-2)Man(a1-3)[Fuc(a1-2)Gal(b1-3)GlcNAc(b1-2)Man(a1-6)]Man(b1-4)GlcNAc(b1-4)GlcNAc
# How it was run: (§1)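 Columns mapping to the same glycan were averaged after glycan names were converted to IUPAC-condensed notation. The data come from 3228 arrays in the Consortium for Functional Glycomics database, limited to those with an available protein sequence. Binding is reported as a within-array Z-score averaged across arrays of one protein sequence and across linkers.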
# Fuc(a1-2)Gal6S(b1-4)Glc = biological target: Fuc(a1-2)Gal6S(b1-4)Glc
# How it was run: as §1
# [2] = biological target: Fuc(a1-2)[Gal(a1-3)]Gal(b1-3)GlcNAc(b1-2)Man(a1-3)[Fuc(a1-2)[Gal(a1-3)]Gal(b1-3)GlcNAc(b1-2)Man(a1-6)]Man(b1-4)GlcNAc(b1-4)GlcNAc
# How it was run: as §1
# [3] = biological target: Fuc(a1-2)[Gal(a1-3)]Gal(b1-4)GlcNAc
# How it was run: as §1
# [4] = biological target: Fuc(a1-3)[Gal(b1-4)]Glc6S
# How it was run: as §1
# [5] = biological target: Fuc(a1-3)[Gal(b1-4)]GlcNAc(b1-3)Gal(b1-3)[Fuc(a1-4)]GlcNAc
# How it was run: as §1
# Gal(a1-3)Gal(b1-4)Glc = biological target: Gal(a1-3)Gal(b1-4)Glc
# How it was run: as §1
# Gal(a1-4)Gal(b1-4)Glc = biological target: Gal(a1-4)Gal(b1-4)Glc
# How it was run: as §1
# [6] = biological target: Gal(b1-3)Gal(b1-4)GlcNAc(b1-2)Man(a1-3)[Gal(b1-3)Gal(b1-4)GlcNAc(b1-2)Man(a1-6)]Man(b1-4)GlcNAc(b1-4)GlcNAc
# How it was run: as §1
# [7] = biological target: Gal(b1-3)GlcNAc(b1-2)Man(a1-3)[Gal(b1-3)GlcNAc(b1-2)Man(a1-6)]Man(b1-4)GlcNAc(b1-4)GlcNAc
# How it was run: as §1
# [8] = biological target: Gal(b1-3)GlcNAc(b1-3)Gal(b1-4)GlcNAc(b1-6)[Gal(b1-3)GlcNAc(b1-3)]Gal(b1-4)Glc
# How it was run: as §1
# Gal3S(b1-3)GalNAc = biological target: Gal3S(b1-3)GalNAc
# How it was run: as §1
# Gal3S(b1-3)GlcNAc = biological target: Gal3S(b1-3)GlcNAc
# How it was run: as §1
# Gal3S(b1-4)Glc = biological target: Gal3S(b1-4)Glc
# How it was run: as §1
# Gal3S(b1-4)Glc6S = biological target: Gal3S(b1-4)Glc6S
# How it was run: as §1
# Gal3S(b1-4)GlcNAc6S = biological target: Gal3S(b1-4)GlcNAc6S
# How it was run: as §1
# Gal4S6S(b1-4)GlcNAc = biological target: Gal4S6S(b1-4)GlcNAc
# How it was run: as §1
# Gal6S(b1-4)Glc6S = biological target: Gal6S(b1-4)Glc6S
# How it was run: as §1
# [9] = biological target: GlcNAc(b1-2)Man(a1-3)[GlcNAc(b1-2)Man(a1-6)]Man(b1-4)GlcNAc(b1-4)GlcNAc
# How it was run: as §1
# [10] = biological target: GlcNAc(b1-3)Gal(b1-4)GlcNAc(b1-3)Gal(b1-4)GlcNAc
# How it was run: as §1
# Neu5Ac(a2-3)Gal(b1-4)Glc = biological target: Neu5Ac(a2-3)Gal(b1-4)Glc
# How it was run: as §1
# Neu5Ac(a2-3)GalNAc = biological target: Neu5Ac(a2-3)GalNAc
# How it was run: as §1
# [11] = biological target: Neu5Ac(a2-6)Gal(b1-4)GlcNAc(b1-3)GalNAc
# How it was run: as §1
# Neu5Ac(a2-8)Neu5Ac = biological target: Neu5Ac(a2-8)Neu5Ac
# How it was run: as §1
binder,measurement,setting,value
B1,glycan array binding signal (z-score),[1],-0.123
same,glycan array binding signal (z-score),Fuc(a1-2)Gal6S(b1-4)Glc,-0.131
same,glycan array binding signal (z-score),[2],-0.093
same,glycan array binding signal (z-score),[3],-0.127
same,glycan array binding signal (z-score),[4],-0.13
same,glycan array binding signal (z-score),[5],-0.132
same,glycan array binding signal (z-score),Gal(a1-3)Gal(b1-4)Glc,1.02
same,glycan array binding signal (z-score),Gal(a1-4)Gal(b1-4)Glc,-0.133
same,glycan array binding signal (z-score),[6],9.2
same,glycan array binding signal (z-score),[7],-0.072
same,glycan array binding signal (z-score),[8],0.051
same,glycan array binding signal (z-score),Gal3S(b1-3)GalNAc,14.6
same,glycan array binding signal (z-score),Gal3S(b1-3)GlcNAc,3.42
same,glycan array binding signal (z-score),Gal3S(b1-4)Glc,3.77
same,glycan array binding signal (z-score),Gal3S(b1-4)Glc6S,4.38
same,glycan array binding signal (z-score),Gal3S(b1-4)GlcNAc6S,0.209
same,glycan array binding signal (z-score),Gal4S6S(b1-4)GlcNAc,-0.136
same,glycan array binding signal (z-score),Gal6S(b1-4)Glc6S,-0.121
same,glycan array binding signal (z-score),[9],-0.127
same,glycan array binding signal (z-score),[10],-0.136
same,glycan array binding signal (z-score),Neu5Ac(a2-3)Gal(b1-4)Glc,0.216
same,glycan array binding signal (z-score),Neu5Ac(a2-3)GalNAc,-0.131
same,glycan array binding signal (z-score),[11],1.17
same,glycan array binding signal (z-score),Neu5Ac(a2-8)Neu5Ac,-0.125
